Test results taken from PubChem BioAssay (NCATS).
Results filed as inconclusive are left out. Calls of active or inactive are those of the source. Calls follow the shape of the dose curve; as a rule, active = well fitted curve in the direction sought with a large enough effect; inconclusive = small, poorly fitted or top-dose-only effect, or another doubt; inactive = no such curve, though single readings can be large; an effect the other way counts as inactive or inconclusive.

What was measured:
[1] = qHTS assay for measurement of the activity of small molecule inhibitors on Zika virus induced Caspase-3 activity in human iPSC derived neural progenitor cells (hNPCs) (AID 1224857); also: nearly all actives have a fitted effect of over 65% in size
In short: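 Percent inhibition of virus-induced caspase-3/7 luminescence (Caspase-Glo), scaled between uninfected cells and Zika-infected cells. hNPCs received compound 1 hr before ZIKV at 2 FFU/cell, with 6 hours infection at 37 C.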

[2] = qHTS assay for measurement of the activity of small molecule inhibitors on Zika virus induced Caspase-3 activity in human astrocytoma cells (AID 1224859)
In short: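 Luminescent caspase-3/7 read-out (30 min reagent, room temperature) in human SNB-19 cells infected 6 h with ZIKV (2 FFU/cell) after 1 h compound pre-incubation; Data were normalised to uninfected and infected wells.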

[3] = qHTS assay to identify small molecule inhibitors of chordoma cells - UCH-1 (AID 1259355); also: nearly all actives have a fitted effect of over 55% in size
In short: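 Luminescent ATP read-out (CellTiter-Glo, 30min at room temperature) measured viability of UCH-1 cells exposed for 48hr to test drugs at 15 concentrations, co-dosed with a five-agent combination of auranofin, camptothecin, doxorubicin, rubitecan and topotecan.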

[4] = qHTS assay to identify small molecule inhibitors of chordoma cells - UCH-2 (AID 1259356); also: series mostly up to about 46 µM

Measured: Potency

N[C@@H](Cc1cnc[nH]1)C(=O)O
inactive: [1] | [2] | [3] | [4]

C#C[C@]1(O)CC[C@H]2[C@@H]3CCC4=CC(=O)CC[C@@H]4[C@H]3CC[C@@]21C
inactive: [1] | [2] | [3] | [4]

CN1CCCC(CC2c3ccccc3Sc3ccccc32)C1 (configuration not stated)
inactive: [1] | [2] | [3] | [4]

Cc1c(C)n(CCN(C)C)c2ccc(C(=O)OCCN(C)C)cc12
inactive: [1] | [2] | [3] | [4]

COc1cc(-c2ccc(=O)[nH]n2)ccc1OC(F)F
inactive: [1] | [2] | [3] | [4]

CC[C@H](C)C(=O)O[C@H]1CCC=C2C=C[C@H](C)[C@H](CC[C@@H]3C[C@@H](O)CC(=O)O3)[C@H]21
inactive: [1] | [2] | [3] | [4]

O=C(OCC(O)CO)c1ccccc1Nc1ccnc2cc(Cl)ccc12 (configuration not stated)
inactive: [1] | [2] | [3] | [4]

CC(C)(Oc1ccc(Cl)cc1)C(=O)O
inactive: [1] | [2] | [3] | [4]

O=C(COc1ccc(Cl)cc1)N1CCN(Cc2ccc3c(c2)OCO3)CC1
inactive: [1] | [2] | [3] | [4]

CC(C)N=C(N)/N=C(\N)Nc1ccc(Cl)cc1
inactive: [1] | [2] | [3] | [4]

Nc1ccc(C(=O)O)cc1
inactive: [1] | [2] | [3] | [4]

Cc1cccn2c(=O)c(-c3nnn[nH]3)cnc12
inactive: [1] | [2] | [3] | [4]

CC/C(=C(/CC)c1ccc(O)cc1)c1ccc(O)cc1
inactive: [1] | [2] | [3] | [4]
